Source: PubChem BioAssay (NCI)
Compounds without any hit were thinned out: in the full panel of roughly 83,000, 20% have a hit.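 The endpoint reported here, percent growth, reads 100 for growth as untreated, 0 for no net growth and -100 for all cells dead.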 The source made the active and inactive calls. Rule for the calls: active = growth percent below 10; inactive = the rest.

system: HL-60(TB) leukemia; assay: NCI-60 one-dose screen, 48 h (100 = growth as untreated, 0 = no growth, -100 = all killed); details: 10 µM unless noted

SMILES	growth
O=C(Cn1c(-c2ccccc2)nc2cc(Cl)c(Cl)cc21)N=Nc1c(O)[nH]c2ccc(Cl)cc12	92.1% (inactive)
Cc1nc(N)sc1-c1csc(Nc2ccc(C(F)(F)F)cc2)n1	27.9% (inactive)
N#Cc1nc(-c2ccc(Cl)cc2)oc1N1CCC(S(=O)(=O)N2CCOCC2)CC1	112% (inactive)
CN1CCN(Cc2ccc(NC(=O)c3cncc(C#Cc4cnn5cccnc45)c3)cc2C(F)(F)F)CC1	-19% (active)
Cc1ccsc1[C@H]1c2[nH]c3ccccc3c2C[C@H]2C(=O)N(CCCCCCC(=O)NO)CC(=O)N12	104% (inactive)
CC(C)(C)c1cc(NC(=O)Nc2ccc(-c3cn4c5c(sc4n3)CCc3cn(CCCN4CCCCC4)cc3-5)cc2)no1	-18.9% (active)
CN(C)c1ccc(/C=N/Nc2nc(N/N=C/c3ccc(N(C)C)cc3)nc(N3CCOCC3)n2)cc1	96.7% (inactive)
CS(=O)(=O)c1ccc(-c2nc3ccccn3c2-c2nc3ccc([N+](=O)[O-])cc3[nH]2)cc1	95.7% (inactive)
CCCCCCNC(=O)Oc1ccc(/C(=C(/C)c2ccccc2)c2ccc(OCCN(C)C)cc2)cc1	23.2% (inactive)
CCCCCCN1C=C/C(=C\C(=O)n2ccc3ccccc32)c2ccccc21	24.7% (inactive)
Cc1[nH]nc2ncc(C#Cc3cncc(C(=O)Nc4ccc(CN5CCN(C)CC5)c(C(F)(F)F)c4)c3)cc12	13.6% (inactive)
COc1cc2nc(-c3ccc(Cl)cc3)cc(OCCCNCC3CCCO3)c2cc1OC (centres undefined)	32.1% (inactive)
CCNC(=O)N1CCc2cc(OC)c(OCCc3ccc(OC)cc3)cc2C1c1ccc(OC)cc1C (centres undefined)	23.9% (inactive)
CC(C)C[C@H]1C(=O)O[C@H](C(C)C)C(=O)N(C)[C@@H](C(C)C)C(=O)O[C@H](C(C)C)C(=O)N(C)[C@@H](C(C)C)C(=O)O[C@H](C(C)C)C(=O)N1C	-51.3% (active)
O=C(C[n+]1ccnc2ccccc21)c1ccc(O)c(O)c1	-24.7% (active)
CCOC(=O)c1c(NC(=O)c2cccc(C(F)(F)F)c2)sc2c3c(ccc12)OCN(C)C3	-56.3% (active)
NS(=O)(=O)c1ccc(Nc2nc(Nc3ccccc3)nc(N3N=C(c4ccc(Cl)cc4)CC3c3ccc(Cl)cc3)n2)cc1 (centres undefined)	25.6% (inactive)
COc1cc(C(=O)c2cc(C(C)=O)c3c4ccccc4ccn23)cc(OC)c1OC	32.9% (inactive)
COC(=O)C1CN(S(=O)(=O)/N=C2\NC(=O)NC2=C(Cl)Cl)C1	101% (inactive)
Cc1ccc([C@H]2c3[nH]c4ccccc4c3C[C@H]3C(=O)N(CCCCCCC(=O)NO)CC(=O)N23)s1	50.1% (inactive)
C=C(C)[C@@H]1CC[C@]2(COCCCNCCCN)CC[C@]3(C)[C@H](CC[C@@H]4[C@@]5(C)CC[C@H](O)C(C)(C)[C@@H]5CC[C@]43C)[C@@H]12	-28.1% (active)
CC(=O)c1cc(C(=O)c2ccc(Br)cc2)n2cc(C)cc(C)c12	83.3% (inactive)
CCN(CC)c1ccc(/C=N/NC(=O)c2ccc(NS(C)(=O)=O)cc2)cc1	3.16% (active)
CC(=O)Oc1ccccc1C(=O)Nc1ccc(C(=O)/C=C/c2cccs2)cc1	103% (inactive)
CNC(=O)c1cc(-n2ccc3cc(NC(=O)Nc4ccc(N5CCN(C)CC5)c(C(F)(F)F)c4)ccc32)ccn1	65.8% (inactive)
CN(C)CCCOc1ccc(C(=C(c2ccccc2)C2CCCC2)c2ccc(OCCCN(C)C)cc2)cc1	-57.1% (active)
OC1CCN(CCCOc2c3ccc(Cl)cc3nc3c2oc2ccccc23)CC1	-35% (active)
CCCCc1nc(/C=N/Nc2nc(Nc3ccccc3)nc(Nc3ccc(S(N)(=O)=O)cc3)n2)c(Cl)[nH]1	118% (inactive)
C/C(=N\NC(=O)CSc1nc2sc3c(c2c(=O)n1-c1ccccc1)CCC(C)C3)c1ccc(Cl)cc1 (centres undefined)	3.75% (active)
